An excerpt weighted towards active compounds, which were near 1.5% of everything screened.
AI-2 QS mod: modulators of Vibrio harveyi AI-2 quorum sensing system; AID 2094; activity change, % at 7.5 µM; 300,000 tested, 0.4% active; Vibrio harveyi JMH597 AI-2 luminescence/OD600 ratio, 9 h; stronger effect = lower value; strain lacks LuxN and CqsS sensors; 0 = neutral-control median; in the data active means activity change below about -75%, passing the limit was not always enough;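 further: luminescence divided by OD600 gain over 9 h not by final OD600 alone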
ARNT-TACC3 inh: disrupts binding between human ARNT and TACC3 | Q9Y6A5 | AlphaScreen His-ARNT PAS-B/GST-TACC3 binding, luminescence; TACC3 fragment carries E629A point mutation | inhibition, % at 9.99 µM | 390,000 tested, 0.66% active;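 active means mean inhibition of replicates at least 50% and at least half of replicates each reaching 50%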
Rin1-Abl PPI inh: blocks binding of human Rin1 to Abl | TR-FRET Rin1/Abl binding, biochemical | inhibition, % at 7.35 µM | 360,000 tested, 0.4% active | AID 588664; in the data active means inhibition above about 5%, passing the limit was not always enough
Target sequence (P00519 whole entry, looked up): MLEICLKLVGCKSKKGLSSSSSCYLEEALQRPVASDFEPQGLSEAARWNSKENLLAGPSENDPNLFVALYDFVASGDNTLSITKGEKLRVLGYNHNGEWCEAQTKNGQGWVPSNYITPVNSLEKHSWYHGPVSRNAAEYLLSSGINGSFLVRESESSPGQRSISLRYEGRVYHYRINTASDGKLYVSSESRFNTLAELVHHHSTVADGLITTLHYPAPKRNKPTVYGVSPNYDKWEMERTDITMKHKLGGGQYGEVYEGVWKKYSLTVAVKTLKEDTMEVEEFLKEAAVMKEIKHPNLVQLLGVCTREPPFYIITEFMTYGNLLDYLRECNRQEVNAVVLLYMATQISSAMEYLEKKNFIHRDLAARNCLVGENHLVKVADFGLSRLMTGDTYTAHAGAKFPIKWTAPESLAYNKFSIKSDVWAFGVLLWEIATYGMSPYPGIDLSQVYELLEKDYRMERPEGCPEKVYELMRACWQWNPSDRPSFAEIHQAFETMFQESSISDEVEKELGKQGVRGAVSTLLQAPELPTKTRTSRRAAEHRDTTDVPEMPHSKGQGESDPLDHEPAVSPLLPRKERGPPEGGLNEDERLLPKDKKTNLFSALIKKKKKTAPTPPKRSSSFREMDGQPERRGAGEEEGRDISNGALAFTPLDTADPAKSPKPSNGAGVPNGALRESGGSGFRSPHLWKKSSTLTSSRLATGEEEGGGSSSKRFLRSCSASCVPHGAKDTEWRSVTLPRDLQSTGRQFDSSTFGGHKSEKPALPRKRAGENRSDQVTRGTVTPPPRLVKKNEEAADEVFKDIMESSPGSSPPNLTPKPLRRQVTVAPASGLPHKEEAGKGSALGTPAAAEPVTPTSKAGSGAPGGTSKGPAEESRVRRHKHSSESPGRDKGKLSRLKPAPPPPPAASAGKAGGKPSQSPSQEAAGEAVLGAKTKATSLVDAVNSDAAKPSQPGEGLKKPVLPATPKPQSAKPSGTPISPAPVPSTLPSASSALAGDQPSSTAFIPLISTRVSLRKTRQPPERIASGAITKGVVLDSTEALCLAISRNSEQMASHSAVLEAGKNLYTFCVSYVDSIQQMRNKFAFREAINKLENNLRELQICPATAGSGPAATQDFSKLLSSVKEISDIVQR
Target sequence (Q13671 whole entry, looked up): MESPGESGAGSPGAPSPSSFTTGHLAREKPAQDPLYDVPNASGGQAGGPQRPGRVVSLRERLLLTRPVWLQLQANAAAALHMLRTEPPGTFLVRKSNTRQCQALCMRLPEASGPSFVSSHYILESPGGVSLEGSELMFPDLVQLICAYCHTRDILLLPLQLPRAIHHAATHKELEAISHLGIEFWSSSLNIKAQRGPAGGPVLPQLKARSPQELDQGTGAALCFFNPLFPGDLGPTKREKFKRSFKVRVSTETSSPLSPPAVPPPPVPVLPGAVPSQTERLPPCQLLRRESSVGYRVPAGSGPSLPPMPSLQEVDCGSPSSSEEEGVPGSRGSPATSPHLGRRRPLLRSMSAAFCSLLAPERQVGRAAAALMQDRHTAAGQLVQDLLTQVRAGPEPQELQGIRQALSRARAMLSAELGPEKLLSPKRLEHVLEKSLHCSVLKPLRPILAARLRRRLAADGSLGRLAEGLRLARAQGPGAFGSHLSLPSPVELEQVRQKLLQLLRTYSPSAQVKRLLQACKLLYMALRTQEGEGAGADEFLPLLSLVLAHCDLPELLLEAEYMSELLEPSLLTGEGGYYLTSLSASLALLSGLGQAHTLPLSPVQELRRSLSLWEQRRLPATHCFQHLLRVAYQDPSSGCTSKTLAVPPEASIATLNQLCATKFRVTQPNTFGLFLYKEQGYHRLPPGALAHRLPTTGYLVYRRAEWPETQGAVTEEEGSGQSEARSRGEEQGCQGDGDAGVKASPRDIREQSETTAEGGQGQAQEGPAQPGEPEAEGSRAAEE
sPLA2-III inh: Inhibits HGIII-sPLA2 liposome hydrolysis, primary screen. Q9NZ20. QFRET BODIPY PC-A2 liposome hydrolysis, fluorescence. inhibition, % at 12.2 µM. 370,000 tested, 0.56% active. AID 743126;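 active means inhibition above mean plus 3 SD of compounds lying within the high and low control bounds, cut at about 19% in these data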
sPLA2 confirm: human GIII-sPLA2 inhibition, confirmation; shares compounds with sPLA2-III inh; 2,000 tested, 34% active; inhibition, % at 12.2 µM; recombinant hGIII-sPLA2, BODIPY PC-A2 QFRET fluorescence;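 active means mean inhibition across triplicates above the hit cutoff set in the earlier primary screen, cut at about 19% in these data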
BODIPY interf: optically interferes with 535nm fluorescence in sPLA2 counter-screen; shares compounds with sPLA2-III inh; BODIPY FL product fluorescence interference, QFRET; inhibition, % at 12.2 µM; 2,000 tested, 8.5% active; AID 743282;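 active means average inhibition above the solvent-only control mean plus 3 SD, cut at about 6% in these data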
535nm interf DR: 535nm optical interference dose response, HGIII-sPLA2 counter-screen; 240 tested, under 10 active; AID 743455; IC50, µM; BODIPY FL product fluorescence interference, cell-free; shares compounds with sPLA2-III inh;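 active means IC50 at or below 10 µM; inactive means IC50 above 10 µM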
Of the large screens only hits and unclear results are named; the others gave an inactive call (follow-up assays come after a bar, where shown).

O=C(C[C@@H]1C[C@@H]2c3cc(NC(=O)C4CCOCC4)ccc3O[C@@H]2[C@H](CO)O1)NC1CCCC1	none (no result: AI-2 QS mod, Rin1-Abl PPI inh, sPLA2-III inh)
CCCCOc1ccc(-c2c(C#N)c(N)nc(SCC(N)=O)c2C#N)cc1	sPLA2-III inh 46 | sPLA2 confirm inactive | BODIPY interf inactive
COc1ccc2c(c1)C1C=CCC1C(c1cc3c(cc1Br)OCO3)N2 (stereo not drawn)	sPLA2-III inh 20 | sPLA2 confirm 34 | BODIPY interf 8.9
COc1ccc(CNC(=O)c2cc(-c3ccccc3O)n[nH]2)cc1	none
COc1cccc(NC(=O)CN(C)C(=O)c2ccc3c(c2)CC(c2ccccc2)OC3=O)c1 (stereo not drawn)	none (no result: AI-2 QS mod)
Cc1cc(C)c(S(=O)(=O)n2nc(C)c(Br)c2C)c(C)c1	sPLA2-III inh 19 | sPLA2 confirm inactive | BODIPY interf inactive
COc1cccc(C(Nc2ccccc2)c2ccc3ccc(C)nc3c2O)c1 (stereo not drawn)	sPLA2-III inh 21.5 (no result: AI-2 QS mod, ARNT-TACC3 inh, Rin1-Abl PPI inh) | sPLA2 confirm inactive | BODIPY interf 8.3
Cc1cccc2sc(NNC(=O)c3ccc(S(=O)(=O)N4CCc5ccccc5C4)cc3)nc12	sPLA2-III inh 41 | sPLA2 confirm 43 | BODIPY interf 7.8
CC(C)(C)c1csc(NNC(=O)c2ccc(Br)cc2)n1	sPLA2-III inh 47 | sPLA2 confirm 49 | BODIPY interf inactive | 535nm interf DR inactive
CC(C)NC(=O)N1C[C@H]2[C@@H](c3ccccc31)[C@@H](CO)N2Cc1ccccc1	none (no result: AI-2 QS mod, Rin1-Abl PPI inh, sPLA2-III inh)
CCn1c(S(=O)(=O)O)nc2ccccc21	sPLA2-III inh 19.9 | sPLA2 confirm inactive | BODIPY interf inactive
COc1cccc(-c2n[nH]c(=S)n2Cc2ccco2)c1	sPLA2-III inh 22.6 | sPLA2 confirm 25.0 | BODIPY interf inactive
CNC(=S)NNC(=O)CSCc1c(Cl)cccc1Cl	none
CCOC(=O)c1sc(NC(=S)NC(=O)c2ccc(OC)cc2)nc1C	none
FC(F)(F)C1=Nc2cccc3cccc(c23)N1	sPLA2-III inh 28.3 (no result: AI-2 QS mod) | sPLA2 confirm 32.1 | BODIPY interf 12.3
O=C(N/N=C/c1cc(Br)cc(Br)c1O)c1cccc(N2CCCC2=O)c1	sPLA2-III inh 28.3 | sPLA2 confirm 23.8 | BODIPY interf inactive
CC1CC(C)(C)NC(=S)N1CCC(=O)N1c2ccccc2CC1C (stereo not drawn)	none
Cc1ccccc1N(C(=O)c1snc(C(N)=O)c1N)C(C(=O)NCc1ccccc1)c1ccc(O)cc1 (stereo not drawn)	none
CCOc1ccc(CNC2CCCCCCC2)cc1OC	none
CC(C)Cn1c(-c2ccc(Br)cc2)c[nH]c1=S	sPLA2-III inh 28.0 | sPLA2 confirm 37.5 | BODIPY interf inactive
Cc1noc(C)c1S(=O)(=O)Nc1ccc2c(c1)C(=O)N([C@@H](C)CO)C[C@@H](C)[C@H](CN(C)Cc1ccccc1)O2	none (no result: AI-2 QS mod, Rin1-Abl PPI inh, sPLA2-III inh)
CC(C)(C)c1ccc(C2(C)NC(=O)N(CC(=O)Nc3ccc4c(c3)OCO4)C2=O)cc1 (stereo not drawn)	none (no result: ARNT-TACC3 inh)
CCCCSc1nc2c(c(=O)[nH]1)CCC2	sPLA2-III inh 19.7 | sPLA2 confirm inactive | BODIPY interf inactive
C=CCNC(=S)N/N=C/c1ccc(C)c([N+](=O)[O-])c1	none (no result: AI-2 QS mod)
Cc1ccc(-n2c(-c3ccccc3)c[nH]c2=S)cc1	sPLA2-III inh 20 | sPLA2 confirm 27 | BODIPY interf inactive
Cc1cccc(NS(=O)(=O)c2cc(OCC(N)=O)c(C)cc2Cl)c1	none
C[C@@H]1CN([C@H](C)CO)C(=O)CCCn2cc(nn2)CO[C@H]1CN(C)Cc1ccc(Cl)c(Cl)c1	none (no result: AI-2 QS mod, Rin1-Abl PPI inh, sPLA2-III inh)
Clc1ccc(N=NN2CCOCC2)cc1	sPLA2-III inh 19.3 | sPLA2 confirm inactive | BODIPY interf inactive
C[C@H]1CCCCO[C@H](CN(C)CC2CCCCC2)[C@@H](C)CN([C@@H](C)CO)C(=O)c2cc(NS(=O)(=O)c3ccc(F)cc3)ccc2O1	none (no result: AI-2 QS mod, Rin1-Abl PPI inh, sPLA2-III inh)
Cc1ccc(C)c(OCc2n[nH]c(=S)o2)c1	sPLA2-III inh 24 | sPLA2 confirm inactive | BODIPY interf inactive
COc1ccc(CNC(=O)C[C@@H]2C[C@H]3c4cc(NC(=O)CN(C)C)ccc4O[C@H]3[C@@H](CO)O2)cc1	none (no result: AI-2 QS mod, Rin1-Abl PPI inh, sPLA2-III inh)
S=c1nc[nH]c2c1[nH]c1ccc(Cl)cc12	sPLA2-III inh 20.0 | sPLA2 confirm inactive | BODIPY interf inactive
CCn1c(SCc2ccccc2)nnc1C1CCN(S(=O)(=O)c2ccc(OC)cc2)CC1	none
CCCCC(=O)Oc1cc(C)[nH]c(=O)c1[N+](=O)[O-]	sPLA2-III inh 21 | sPLA2 confirm inactive | BODIPY interf inactive
N#Cc1ccccc1OCc1cn(CC(=O)c2ccc(O)cc2)nn1	none (no result: AI-2 QS mod)
NNC(=O)c1nc[nH]c1C(=O)Nc1ccccc1	sPLA2-III inh 27 | sPLA2 confirm inactive | BODIPY interf inactive
CCCNC(=O)N(C)C[C@@H]1Oc2cc(C#CC3CC3)ccc2S(=O)(=O)N([C@@H](C)CO)C[C@@H]1C	none (no result: AI-2 QS mod, Rin1-Abl PPI inh, sPLA2-III inh)
Cc1cnc(NC(=O)[C@H](C)N2C(=O)C3CCCCC3C2=O)s1 (stereo partly drawn)	none
COc1ccc(C(C)C)cc1-c1cccc2nncn12	sPLA2-III inh 20.7 (no result: AI-2 QS mod, ARNT-TACC3 inh) | sPLA2 confirm inactive | BODIPY interf inactive
CSC1=N/C(=C/c2cccnc2)C(=O)N1Cc1ccccc1	none
Nc1ccc(S(=O)(=O)Nc2ccc(Cl)nn2)cc1	sPLA2-III inh 22.0 | sPLA2 confirm inactive | BODIPY interf inactive
CN(C)CC(C)(C)CN=Cc1c(O)[nH]c2ccccc12	sPLA2-III inh 19.3 | sPLA2 confirm inactive | BODIPY interf inactive
O=C(CSCc1ccccc1)NNC(=S)Nc1cccc(Cl)c1Cl	sPLA2-III inh 38.0 | sPLA2 confirm 35.1 | BODIPY interf inactive | 535nm interf DR inactive
CNC(=O)CCN(Cc1ccco1)S(=O)(=O)c1ccc(OC)c(OC)c1	sPLA2-III inh 23.4 | sPLA2 confirm inactive | BODIPY interf inactive
C[C@@H]1CN([C@H](C)CO)C(=O)c2cc(NC(=O)Cn3cnnn3)ccc2O[C@@H]1CN(C)Cc1ccc(Cl)c(Cl)c1	none (no result: AI-2 QS mod, Rin1-Abl PPI inh, sPLA2-III inh)
CC1=NN(c2ccccc2)C(=O)/C1=C/C=C/c1ccc(N(C)C)cc1	sPLA2-III inh 23 | sPLA2 confirm 44 | BODIPY interf 9.7
O=[N+]([O-])c1ccc(NNS(=O)(=O)c2cc(Cl)ccc2Cl)nc1	sPLA2-III inh 23 | sPLA2 confirm 48 | BODIPY interf 72
Cc1ccc(S(=O)(=O)NCCC(=O)N2CC(C)OC(C)C2)cc1 (stereo not drawn)	sPLA2-III inh 21.7 | sPLA2 confirm inactive | BODIPY interf inactive
